KDM4E inh: JMJD2E (human) inhibition | 1.6% of 230,000 active | Potency, µM (highest dose often 57.1 µM), inactives show at the top dose activity change, negative = inhibition, actives largely listed as inhibitors | JMJD2E catalytic domain, FDH-coupled NADH fluorescence (FDH is formaldehyde dehydrogenase);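 further: 0% = wells with enzyme and -100% = buffer wells without enzyme; nearly all actives have a fitted effect of over 50% in size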
Tau FP inhib: blocks human tau fibril formation measured by polarization; P10636; K18 P301L tau heparin fibrillization, Alexa594 FP, 6 h; Potency, µM (top dose mostly 57.7 µM), inactives show top-dose activity, negative = inhibition, most hits filed as inhibitors; 0.39% of 280,000 active; active means well fitted curve in the direction sought with a large enough effect; inconclusive means small, poorly fitted or top-dose-only effect, or another doubt; inactive means no such curve, though single readings can be large; an effect the other way counts as inactive or inconclusive; further: nearly all actives have a fitted effect of over 55% in size
Target sequence (P10636 561-689 P618L limits assumed): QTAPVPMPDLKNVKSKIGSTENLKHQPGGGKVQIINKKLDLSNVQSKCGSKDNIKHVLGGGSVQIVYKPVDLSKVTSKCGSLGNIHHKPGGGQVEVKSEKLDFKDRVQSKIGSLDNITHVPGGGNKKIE
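Steps: dispense K18 P301L tau (15 uM plus 0.24 uM Alexa 594 tracer, final) in pH 7 sodium acetate; add compound; add heparin (20 uM final); incubate 6 hr, 37 C; add ThT (30 uM final); after 1 hr ambient, read FP.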
HPGD block: HPGD (human) dehydrogenase inhibition; P15428; purified HPGD, NADH fluorescence kinetic, PGE2 substrate; Potency, µM, for inactives: at the highest dose activity change, negative = inhibition, actives largely listed as inhibitors; 4.3% of 150,000 active
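20 nM HPGD preincubated 15 min at room temperature with compound in 50 mM Tris-HCl pH 8, 0.01% Tween 20. Started with 1 mM NAD+ and 30 uM prostaglandin E2; NADH fluorescence (360/450 nm) read 5 times over 30-s intervals, last minus first.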
Tau fibril ThT: inhibitors of human tau fibril formation, thioflavin T binding; P10636; Potency, µM (series often up to 57.4 µM), without a hit: at the highest dose activity, negative = inhibition, usual class: inhibitors; 2.1% of 270,000 active; recombinant tau K18 P301L, heparin-induced fibrillization, ThT fluorescence; AID 1460; active means well fitted curve in the direction sought with a large enough effect; inconclusive means small, poorly fitted or top-dose-only effect, or another doubt; inactive means no such curve, though single readings can be large; an effect the other way counts as inactive or inconclusive; further: nearly all actives have a fitted effect of over 55% in size
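K18 P301L tau (15 uM + 0.24 uM Alexa 594-tagged), heparin 20 uM, NaOAc pH 7, 6 h 37 C; ThT 30 uM, 1 h RT, ex 450/em 510 nm.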
Tau fluor counter: counter-screen for tau fibril formation inhibitors; AID 1463; Potency, µM (top dose mostly 57.7 µM), for inactives: top-dose activity change, negative = decrease; tau K18 P301L (four-repeat tau fragment) Alexa594 fluorescence, heparin fibrillization; 0.93% of 280,000 active; active means well fitted curve in the direction sought with a large enough effect; inconclusive means small, poorly fitted or top-dose-only effect, or another doubt; inactive means no such curve, though single readings can be large; an effect the other way counts as inactive or inconclusive; further: nearly all actives have a fitted effect of over 55% in size
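Human K18 P301L tau (15 uM unlabeled plus 0.24 uM Alexa 594-labeled, final) in 100 mM sodium acetate pH 7 was mixed with compound and 20 uM heparin and incubated 6 hr at 37 C.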
ALDH1A1 block: ALDH1A1 (human) enzyme inhibition; P00352; Purified ALDH1A1, NADH fluorescence, propionaldehyde substrate; Potency, µM (series often up to 75.3 µM), inactives show at the top dose activity, negative = inhibition, hits mostly inhibitors; 7.3% of 220,000 active;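 further: plate controls were no enzyme wells and a reference inhibitor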
Target sequence (P00352 whole entry, looked up): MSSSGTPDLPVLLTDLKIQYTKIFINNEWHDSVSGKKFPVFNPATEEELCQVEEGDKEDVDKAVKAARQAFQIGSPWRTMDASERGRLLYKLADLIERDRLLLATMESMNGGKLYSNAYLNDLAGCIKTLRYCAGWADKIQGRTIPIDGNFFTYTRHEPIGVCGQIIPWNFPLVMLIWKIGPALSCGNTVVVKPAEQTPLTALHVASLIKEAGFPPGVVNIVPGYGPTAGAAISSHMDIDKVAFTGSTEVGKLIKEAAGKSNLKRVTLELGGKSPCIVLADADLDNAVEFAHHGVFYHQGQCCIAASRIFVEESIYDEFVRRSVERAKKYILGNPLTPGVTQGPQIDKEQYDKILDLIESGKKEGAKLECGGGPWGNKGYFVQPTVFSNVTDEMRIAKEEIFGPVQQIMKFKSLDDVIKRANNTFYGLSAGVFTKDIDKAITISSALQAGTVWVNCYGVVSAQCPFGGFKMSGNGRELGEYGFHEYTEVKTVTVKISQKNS
* hit, by the source's call; ? = inconclusive; . = no result shown; [ ] = dose if it differs, or a comment. Hits are enriched below; roughly 9.9% of the tested compounds scored in any of these assays. Unless noted, the call rests on the fitted dose curve; in most records, active means well fitted inhibition curve with a large enough effect (not every such curve was filed as active); inconclusive means small, poorly fitted or top-dose-only effect, or another doubt; inactive means no such curve, though single readings can be large or run the other way. Unless noted, on the % scale 0 is the no-effect control and ±100 the full control effect; potency means the concentration at half of the fitted maximal effect.

SMILES	KDM4E inh	Tau FP inhib	HPGD block	Tau fibril ThT	Tau fluor counter	ALDH1A1 block
COc1cc(SC)ccc1C(=O)Nc1ccon1	-7%	-5%	-23%	?	-5%	20µM*
O=C(/C=C/c1ccco1)c1ccc(NC(=O)C23CC4CC(CC(C4)C2)C3)cc1	32µM*	-2%	?	?	-19%	25µM*
CCn1cc(C(=O)N2CCN(c3ccc(OC)cc3)CC2)c(=O)c2cc(S(=O)(=O)N(C)C3CCCCC3)ccc21	.	6%	.	-8%	-10%	.
CCOc1ccc(NS(=O)(=O)c2ccc(NC(=O)N3CCCC3)cc2)cc1	.	-8%	.	2%	-5%	.
CCNC(=O)CC1C(=O)N(c2ccc(C)cc2)C(=O)N1CCc1sccc1C (stereo unspecified)	-4%	0%	.	-1%	-2%	-4%
CC(C)c1cc(C(=O)Nc2cccc(Cl)c2)no1	5%	0%	-18%	-9%	-14%	-3%
COCCNC(=S)N1CCc2cc(OC)c(OC)cc2C1COc1ccc(C(C)C)cc1 (stereo unspecified)	4%	6%	-6%	-8%	-18%	?
NC(=S)N/N=C/c1ccc(-c2ccc([N+](=O)[O-])cc2)o1	-25%	?	.	7.9µM*	?	0.89µM*
O=C(c1ccc(NC(=S)NCc2ccco2)cc1)N1CCCCC1	4%	4%	.	9%	8%	22µM*
Cc1ccc(-c2nnc3sc(C4COc5ccccc5O4)nn23)cc1 (stereo unspecified)	4%	5%	-28%	-16%	4%	?
O=C(CN1C(=O)NC2(CCCCC2)C1=O)N1CCN(S(=O)(=O)c2ccccc2)CC1	-1%	1%	.	3%	-1%	-4%
CCOC(=O)c1c(-c2cccc([N+](=O)[O-])c2)csc1NC(=O)C1CC1	5%	0%	-13%	?	-30%	-11%
CCOc1ccc2ncc3c(-c4cccc(OC)c4)nn(-c4ccccc4)c3c2c1	.	-19%	.	-8%	-14%	.
Cc1cc(N2CCCCC2)ccc1[N+](=O)[O-]	4%	-6%	22µM*	6%	-3%	-1%
Cc1cc(C)cc(-n2c(C)cc(C(=S)N3CCOCC3)c2C)c1	-1%	2%	4µM*	0%	-1%	-11%
CCOC(=O)c1sc(NC(=O)CSc2nnnn2-c2ccc(C)cc2)c(C(=O)OCC)c1C	-3%	7%	-9%	3%	-6%	10%
Cc1ccc(CN2CCN(/N=C/c3ccc(C(=O)O)cc3)CC2)cc1	-5%	-9%	-22%	0%	-7%	-10%
CC(CCc1ccccc1)NC(=O)CN1CCN(c2ccccc2)CC1 (stereo unspecified)	0%	10%	.	?	-6%	32µM*
CCOC(=O)N1CCC(N2CCN(S(=O)(=O)c3ccc(Cl)cc3)CC2)CC1	?	1%	-13%	-5%	-1%	14µM*
Cc1nc2ccccc2c(=O)[nH]1	-2%	7%	-16%	-8%	0%	6%
Cc1nn(C(=O)c2ccc3c(c2)OCO3)c(N)c1-c1ccccc1	-11%	-6%	?	-8%	-7%	1%
COc1ccc(NC(=O)CSc2nc(-c3ccc(OC)c(OC)c3)[nH]c2-c2ccc(C)cc2)cc1	.	19%	.	-11%	4.5µM*[quencher]	.
COc1ccc(CN=C2NN=C(c3cccc(OC)c3)CS2)cc1	-1%	-4%	.	?	-15%	8.9µM*
O=C(c1cccnc1)N1N=C2CCCCCC2C1(O)C(F)(F)F (stereo unspecified)	4%	-1%	.	-2%	0%	?
Cn1c(SCC(=O)Nc2ccc3c(c2)oc2ccccc23)nnc1-c1ccccc1	?	-12%	-7%	?	?	25µM*
SMILES	KDM4E inh	Tau FP inhib	HPGD block	Tau fibril ThT	Tau fluor counter	ALDH1A1 block
COCCNC(=O)C(=O)Nc1c2c(nn1-c1ccccc1)CS(=O)(=O)C2	.	1%	.	0%	0%	.
Cc1ccc(-n2nc(C(=O)Nc3ccc(Br)cc3C)c(=O)n(C)c2=O)cc1	.	5%	.	7%	14%	.
CC(=O)OC(C(=O)c1ccccc1)c1ccccc1 (stereo unspecified)	.	.	-15%	.	.	22µM*
CN(C)S(=O)(=O)c1cccc(NC(=O)COC(=O)/C=C/c2ccc(Br)o2)c1	-25%	-6%	.	-14%	?	8.9µM*
Cc1cc(C)n(S(=O)(=O)c2ccc(C(C)(C)C)cc2)n1	4%	4%	20µM*	-6%	-4%	13µM*
C/C=C/C=C/C(=O)[C@@H]1[C@@H]([C@]2(C)OC(=O)C(C)=C2O)[C@H]2/C(=C(O)/C=C/C=C/C)C(=O)[C@]1(C)C(=O)C2(C)O (stereo partly specified)	?	?	.	14µM*	-4%	.
Cc1ccc(-c2csc3ncn(-n4c(C)ccc4C)c(=O)c23)o1	?	-9%	28µM*	-17%	-7%	32µM*
CC1CCN(c2c(NCC3CCC(C(=O)N4CCCCC4)CC3)c(=O)c2=O)CC1 (stereo unspecified)	8%	-2%	0.5µM*	-5%	-3%	-8%
O=C(CN1CCCC1)Nc1ccccc1Sc1ccc(Cl)cc1	?	2%	.	-11%	-8%	-2%
O=C(NCCNC(=O)c1cc(OCC(F)(F)F)ccc1OCC(F)(F)F)Nc1cccc(C(F)(F)F)c1	-11%	10µM*	-19%	-19%	?	-3%
COc1ccc(C)cc1NC(=O)C1COc2ccccc2C1 (stereo unspecified)	.	3%	.	2%	-7%	.
Cc1cc(C)c2[nH]c(=O)c(CN(Cc3ccco3)C(=O)c3cccs3)cc2c1	?	2%	?	?	-7%	18µM*
CCOC(=O)c1sc(NC(=O)CSc2nnc(Cc3ccccc3)o2)c(C#N)c1C	-10%	?	2µM*	28µM*	?	0.56µM*
O=C(CSc1nnc(Cc2ccccc2)o1)N1CCc2ccccc21	10%	-11%	2%	-10%	-9%	9%
CCn1c(=O)c([N+](=O)[O-])c(NCCc2ccc(OC)c(OC)c2)c2ccccc21	6%	1%	8.9µM*	10%	5%	14µM*
CCC(Cl)CC(Cl)C(Cl)C(Cl)C(Cl)C(C)Cl (stereo unspecified)	.	.	-6%	.	.	?
COCCNC(=O)CSc1nc2nc(C)cc(C)n2n1	-6%	-6%	20µM*	-11%	-7%	-9%
CN(c1nc2ccccc2n2c(C3CC3)nnc12)S(=O)(=O)c1ccccc1	4%	-1%	.	10%	2%	.
Cc1ccc(-n2nnnc2CNC(=O)c2ccccc2F)cc1C	.	-7%	.	2%	-3%	.

Screens as filed in PubChem BioAssay.
